Among the test systems are NCI-H23 lung; NCI-H226 lung; NCI-H322M lung; HOP-62 NSCLC; NCI-H460 lung; HOP-92 NSCLC; NCI-H522 lung; A549/ATCC NSCLC; 786-0 renal; COLO 205 colon.
What all share (assay): NCI-60 one-dose screen, 48 h (100 = growth as untreated, 0 = no growth, -100 = all killed)
What all share (details): 10 µM unless noted

SMILES strings stand for the structures. Compounds without any hit were thinned out: in the full panel of roughly 83,000, 20% have a hit.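 Percent growth is the endpoint: 0 to 100 indicates growth inhibition (40 means 60% inhibition), 0 means no net growth, and negative values indicate cell death.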 Values without a mark were called inactive. Active and inactive are the calls of the source. How the source made its calls: active means growth percent below 10; inactive means the rest.

Regarding `CCOP(=O)(OCC)OC[C@]12CC[C@@H](C)[C@H](C)C1C1=CC[C@@H]3[C@@]4(C)CCCNC(C)(C)[C@@H]4CC[C@@]3(C)[C@]1(C)CC2` (stereo not given in full), the growth with NCI-H23 lung was 31.7%; with NCI-H226 lung, 62.5%; in the experiment with NCI-H322M lung it was 81.7%; with HOP-62 NSCLC, 65%; with NCI-H460 lung, -68.2% (active); in the experiment on HOP-92 NSCLC, 34.8%. For the same compound, the growth in the experiment on NCI-H522 lung was 57.2%; in the experiment on A549/ATCC NSCLC, 18.2%; in the experiment with 786-0 renal it was 14.9%; in the experiment with COLO 205 colon, -50.7% (active).
On to `Cc1ccc2c(n1)C(=O)C(Cl)=C(Nc1ccc(C)c(C)c1)C2=O`, for which the growth in the experiment with NCI-H23 lung is 11.7%; with NCI-H226 lung it was 36%; in the experiment with NCI-H322M lung, 60.9%; in the experiment on HOP-62 NSCLC, 60.2%; in the experiment with NCI-H460 lung, 46.4%; in the experiment on HOP-92 NSCLC, 105%. For the same compound, the growth is 58.9% with NCI-H522 lung, 24.5% with A549/ATCC NSCLC, 104% with 786-0 renal and 105% in the experiment on COLO 205 colon.
As for `O=C1[C@H]2Cc3c([nH]c4ccccc34)[C@H](c3ccc(Cl)cc3)N2C(=O)CN1C1CCN(CC2CCCCC2)CC1`, the growth in the experiment with NCI-H23 lung is 75.8%; with NCI-H226 lung, 88.2%; with NCI-H322M lung, 93.6%; in the experiment with HOP-62 NSCLC, 79.7%; in the experiment with NCI-H460 lung, 35.5%; in the experiment on HOP-92 NSCLC it was 70.5%. The growth with NCI-H522 lung was 71.5%; in the experiment with A549/ATCC NSCLC, 64.4%; in the experiment on 786-0 renal, 75%; in the experiment on COLO 205 colon, 51.4%.
On to `COc1cc2oc(-c3cccc(NC(=O)c4cccc([N+](=O)[O-])c4)c3)cc(=O)c2c(OC)c1OC`, for which the growth with NCI-H23 lung is 69%; in the experiment with NCI-H226 lung it was 62.8%; with NCI-H322M lung it was 82.4%; in the experiment with HOP-62 NSCLC, -36.4% (active); in the experiment on NCI-H460 lung it was 51.2%; with HOP-92 NSCLC, -0.118% (active). The growth in the experiment with NCI-H522 lung is 58.5%; in the experiment on A549/ATCC NSCLC, 43.8%; in the experiment on 786-0 renal, 65.6%; in the experiment with COLO 205 colon, 85.8%.
As for `COc1ccc(CC(C)=C(c2ccc(OCCN3CCCC3)cc2)c2ccc(OCCN3CCCC3)cc2)cc1`, the growth with NCI-H23 lung was -82.4% (active); in the experiment with NCI-H226 lung it was -69.2% (active); in the experiment on NCI-H322M lung, -75.7% (active); with HOP-62 NSCLC, -66% (active); in the experiment with NCI-H460 lung it was -62.3% (active); in the experiment on HOP-92 NSCLC it was -82.4% (active). The growth with NCI-H522 lung is -86% (active); with A549/ATCC NSCLC it was -68.2% (active); with 786-0 renal, -79.3% (active); in the experiment with COLO 205 colon, -61% (active).
Consider `COc1ccccc1/C=C/C(=O)c1nnn(-c2ccc(F)cc2)c1C`, for which the growth in the experiment on NCI-H23 lung was 42.9%; in the experiment on NCI-H226 lung, 53.1%; with NCI-H322M lung, 70.6%; with HOP-62 NSCLC it was 72.2%; in the experiment on NCI-H460 lung, 28.4%; in the experiment with HOP-92 NSCLC, 72.9%. The growth with NCI-H522 lung is 54%; with A549/ATCC NSCLC it was 41.7%; in the experiment with 786-0 renal, 84.5%; in the experiment on COLO 205 colon, 72.4%.
Regarding `Brc1ccc(-c2cc(-c3ccc4c(c3)OC=CO4)n[nH]2)s1`, the growth is 87.4% in the experiment with NCI-H23 lung; 95.1% in the experiment on NCI-H226 lung; 96.2% with NCI-H322M lung; 82% in the experiment with HOP-62 NSCLC; 96.4% in the experiment on NCI-H460 lung; 99.7% in the experiment with HOP-92 NSCLC. Also, the growth with NCI-H522 lung is 73.8%; in the experiment on A549/ATCC NSCLC, 89.9%; in the experiment with 786-0 renal, 104%; with COLO 205 colon it was 97.1%.
For `CCc1nnc(NC(=O)c2cc(-c3ccc(Cl)cc3Cl)oc2C)s1`, the growth in the experiment on NCI-H23 lung is 85.7%; in the experiment on NCI-H226 lung it was 85.6%; in the experiment with NCI-H322M lung, 85.4%; in the experiment on HOP-62 NSCLC, 96%; with NCI-H460 lung it was 53.9%; with HOP-92 NSCLC, 92%. For the same compound, the growth in the experiment with NCI-H522 lung was 79.4%; in the experiment on A549/ATCC NSCLC, 77.1%; in the experiment with 786-0 renal it was 95.9%; in the experiment with COLO 205 colon, 105%.
In the case of `CCOC(=O)c1c(N)c(C#N)cn1Cc1ccc(Cl)cc1Cl`, the growth in the experiment with NCI-H23 lung is 84.4%; in the experiment with NCI-H226 lung, 85.1%; in the experiment on NCI-H322M lung it was 87.4%; in the experiment on HOP-62 NSCLC, 68.7%; with NCI-H460 lung, 81.2%; with HOP-92 NSCLC, 73.1%. Moreover, the growth in the experiment on NCI-H522 lung was 67.2%; in the experiment with A549/ATCC NSCLC, 76.2%; in the experiment with 786-0 renal, 76.4%; with COLO 205 colon it was 106%.
Consider `CC1=C(C)C(=O)C(Nc2cccc(C(F)(F)F)c2)=C(Br)C1=O`, for which the growth is 88.8% with NCI-H23 lung; 83.2% in the experiment on NCI-H226 lung; 100% in the experiment with NCI-H322M lung; 81.1% in the experiment on HOP-62 NSCLC; 96.4% in the experiment with NCI-H460 lung; 25% in the experiment with HOP-92 NSCLC. Also, the growth was 29.2% in the experiment with NCI-H522 lung, 94.4% in the experiment with A549/ATCC NSCLC, 97% in the experiment with 786-0 renal and 115% in the experiment with COLO 205 colon.
`CC1=C(SCC(=O)OCCCCCC(C)C)C(=O)c2ccccc2C1=O`: the growth with NCI-H23 lung was 89%; with NCI-H226 lung, 93.8%; in the experiment on NCI-H322M lung, 100%; in the experiment with HOP-62 NSCLC, 106%; in the experiment with NCI-H460 lung, 102%; in the experiment on HOP-92 NSCLC, 85%. The growth with NCI-H522 lung is 68.4%; in the experiment on A549/ATCC NSCLC, 105%; in the experiment on 786-0 renal it was 99.9%; in the experiment on COLO 205 colon, 125%.
With `O=C1[C@@H]2Cc3c([nH]c4ccccc34)[C@H](c3ccc(Br)cc3)N2C(=O)CN1C1CCN(Cc2c(Cl)cccc2Cl)CC1`, the growth in the experiment with NCI-H23 lung was 91.7%; in the experiment on NCI-H226 lung, 85.8%; in the experiment with NCI-H322M lung it was 95.1%; in the experiment with HOP-62 NSCLC, 91.9%; in the experiment with NCI-H460 lung it was 97.5%; in the experiment on HOP-92 NSCLC it was 94.1%. In addition, the growth in the experiment with NCI-H522 lung was 91.7%; in the experiment on A549/ATCC NSCLC, 93%; in the experiment on 786-0 renal it was 99.8%; in the experiment with COLO 205 colon, 105%.
With `CC(C)(C)Nc1nc2c(OCCc3ccccc3)cccn2c1-c1cccc(Oc2ccccc2)c1`, the growth in the experiment on NCI-H23 lung is 11.1%; in the experiment with NCI-H226 lung, 15.2%; with NCI-H322M lung, 15.8%; in the experiment on HOP-62 NSCLC it was 11.1%; in the experiment with NCI-H460 lung it was 8.14% (active); with HOP-92 NSCLC, -12.8% (active). The growth was -26.1% (active) with NCI-H522 lung, 16.3% in the experiment on A549/ATCC NSCLC, 8.48% (active) in the experiment with 786-0 renal and -93.8% (active) with COLO 205 colon.

The values are drawn from PubChem BioAssay (NCI).
